For 120 compounds, Potency results are on record in PubChem BioAssay (NCATS).

Values without a mark were called inactive. Activity calls are given as the source filed them. No rule for the calls is given here.

The subject of this assay is HIV-1 nucleocapsid protein NCp7 (binding to TG oligonucleotide). The experiment in a line: HIV Nucleocapsid (AID 346).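 Also: potency is for inhibitors that block NC binding and lower polarization.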 As to conditions: HIV-1 NC / fluorescein-TGTGTGTG probe, fluorescence polarization. A digest of the protocol: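 Fluorescence polarization readout: labelled TG4xF oligo (10 nM) with 100 nM nucleocapsid protein, high-salt (250mM NaCl) Hepes pH 7.5 buffer containing zinc and fresh reducing agents. Compounds added by pin tool; incubation 1 hr, room temperature.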
Potency is read from the fitted curve at half-maximal effect.

As to `COc1ccc(-c2nc3cnc(Nc4cccc(OC)c4)nc3n(C3CC3)c2=O)cc1`, the Potency was 15.7 µM.

As for `O=C(c1ccncc1)N1CCC2(CCCN(c3ccccc3)C2)CC1`, the Potency was over 20 µM.

`COc1ccccc1-c1cc(NCc2cccnc2)ncn1`: the Potency was over 20 µM.

For the compound `CCNc1ncc2nc(-c3ccccc3)c(=O)n(CCC#N)c2n1`, the Potency was over 20 µM.

`O=C(c1ccncc1)N1CCC2(CC1)CCN(c1ccccn1)CC2`: the Potency is over 20 µM.

With `COC(=O)N1CCC2(CCCN(Cc3cc(C(F)(F)F)cc(C(F)(F)F)c3)C2)CC1`, the Potency was over 20 µM.

For `COCCNc1cc(-c2ccccc2C(F)(F)F)ncn1`, the Potency is over 20 µM.

Take `CS(=O)(=O)Nc1cccc(-c2nc(Nc3ccccc3)c3ccccc3n2)c1`: the Potency was over 20 µM.

As to `Cc1cccc(CNc2ncnc3ccc(-c4ccccc4CN(C)C)cc23)c1`, the Potency is over 20 µM.

Regarding `COc1ccc(Oc2ncc3nc(C)c(=O)n(Cc4cccs4)c3n2)cc1`, the Potency is over 20 µM.

In the case of `COc1ccc(CNc2ncnc3ccc(-c4ccc5c(c4)OCO5)cc23)c(OC)c1`, the Potency was over 20 µM.

Regarding `CN1CCN(c2ncnc3ccc(-c4ccoc4)cc23)CC1`, the Potency was over 20 µM.

In the case of `COC(=O)N1CCC2(CCCN(C(=O)Nc3cccc(C#N)c3)C2)CC1`, the Potency is over 20 µM.

As to `Cn1cc(-c2nc3cnc(N4CCOCC4)nc3n(CCC#N)c2=O)c2ccccc21`, the Potency was over 4 µM.

As for `COC(=O)N1CCC[C@@]2(CCN(C(=O)Nc3cccc(F)c3)C2)C1`, the Potency was over 20 µM.

On to `N#Cc1ccc(CN2CC3(CCN(C(=O)c4cc(C(F)(F)F)cc(C(F)(F)F)c4)CC3)C2)cc1`, for which the Potency is over 20 µM.

For `COc1ccc(NC(=O)N2CC[C@@]3(CCCN(C(=O)c4cccn4C)C3)C2)cc1`, the Potency is over 20 µM.

As to `Cn1cccc1C(=O)N1CCC[C@@]2(CCN(c3cccc(-c4ccccc4)c3)C2)C1`, the Potency is over 20 µM.

For `CC(=O)N1CCC2(CC1)CCN(c1ccncc1)CC2`, the Potency is over 20 µM.

In the case of `O=c1c(CCc2ccccc2)nc2cnc(N3CCNCC3)nc2n1Cc1ccc(F)cc1`, the Potency was over 20 µM.

With `COc1ccc(-n2c(=O)c(-c3ccc(F)c(F)c3)nc3cncnc32)cc1`, the Potency is over 4 µM.

With `Cn1c(=O)c(-c2ccc(F)cc2)nc2cnc(N3CCOCC3)nc21`, the Potency was over 20 µM.

Turning to `Cn1cccc1C(=O)N1CCC2(CC1)CCN(c1cccc(-c3ccccc3)c1)CC2`, the Potency was over 20 µM.

Turning to `COc1ccc(CNc2cc(-c3ccoc3)ncn2)c(OC)c1`, the Potency is over 20 µM.

In the case of `COc1ccc(CNc2ncncc2-c2ccc(N(C)C)cc2)c(OC)c1`, the Potency was over 20 µM.

`CS(=O)(=O)N1CCC2(CCN(Cc3ccc(C#N)cc3)CC2)CC1`: the Potency is over 20 µM.

Take `c1csc(CNc2ncncc2-c2ccoc2)c1`: the Potency is over 20 µM.

As for `O=c1c(-c2ccccc2)nc2cnc(N3CCNCC3)nc2n1C1CC1`, the Potency was over 20 µM.

As to `c1cncc(CNc2nc(-c3cccnc3)nc3ccccc23)c1`, the Potency was over 20 µM.

For the compound `N#Cc1ccc(CN2CC3(CCN(C(=O)c4ccco4)CC3)C2)cc1`, the Potency is over 20 µM.

As for `COCC(=O)N1CCC2(CC1)CCN(c1ncccn1)CC2`, the Potency is over 20 µM.

For the compound `COc1ccccc1-c1nccc(NCc2cccnc2)n1`, the Potency was over 20 µM.

As for `COCC(=O)N1CCC2(CC1)CN(c1ccncc1)C2`, the Potency was over 20 µM.

Consider `COc1ccc(C(=O)N2CCC3(CC2)CN(c2ncccn2)C3)cc1`, for which the Potency is over 20 µM.

Consider `COc1ccc(C(=O)N2CCC3(CC2)CN(c2ccccc2)C3)cc1`, for which the Potency was over 20 µM.

`CNc1ccnc(-c2ccccc2CN(C)C)n1`: the Potency is over 20 µM.

As for `Cn1c(=O)c(-c2ccccc2)nc2cnc(N3CCOCC3)nc21`, the Potency is over 20 µM.

Regarding `CS(=O)(=O)N1CCC[C@@]2(CCN(C(c3ccccc3)c3ccccc3)C2)C1`, the Potency is over 20 µM.

For the compound `COCCn1c(=O)c(-c2ccc(Cl)cc2)nc2cnc(OC)nc21`, the Potency is over 20 µM.

For `c1ccc(Nc2ncnc3ccc(-c4cccnc4)cc23)cc1`, the Potency was over 20 µM.

For the compound `Cc1noc(C)c1-c1nc(N2CCOCC2)c2ccccc2n1`, the Potency was over 20 µM.

`Cc1ccccc1-c1nc(N2CCOCC2)c2ccccc2n1`: the Potency is over 20 µM.

In the case of `COc1cccc(-c2ccc3ncnc(NCc4ccccc4)c3c2)c1`, the Potency is over 20 µM.

As for `CCNc1ncc2nc(-c3cccc(C#N)c3)c(=O)n(CCC#N)c2n1`, the Potency was over 4 µM.

Take `CC(=O)N1CCC2(CCCN(Cc3ccc(C#N)cc3)C2)CC1`: the Potency is over 20 µM.

`Cc1noc(C)c1-c1cncnc1Nc1ccccc1`: the Potency is over 20 µM.

As to `Cc1noc(C)c1-c1cncnc1N(C)Cc1ccco1`, the Potency is over 20 µM.

As to `CN(C)c1ccc(-c2ccc3ncnc(N(C)C)c3c2)cc1`, the Potency is over 20 µM.

With `COCCn1c(=O)c(-c2cccc(C#N)c2)nc2cnc(Oc3ccccc3)nc21`, the Potency is over 20 µM.

For `CN(C)Cc1ccccc1-c1ccc2ncnc(N3CCOCC3)c2c1`, the Potency was over 20 µM.

For the compound `COc1ccccc1CNc1cc(-c2ccc(C(=O)N(C)C)cc2)ncn1`, the Potency is over 20 µM.

Take `CN1CCN(c2ncc3nc(-c4cc(F)cc(F)c4)c(=O)n(C)c3n2)CC1`: the Potency was over 20 µM.

On to `COc1ccccc1CNc1ncncc1-c1ccc(N(C)C)cc1`, for which the Potency is over 20 µM.

Consider `Cn1cccc1C(=O)N1CCC[C@@]2(CCN(C(c3ccccc3)c3ccccc3)C2)C1`, for which the Potency is over 20 µM.

On to `Cc1noc(C)c1-c1cc(NC2CC2)ncn1`, for which the Potency is over 20 µM.

For `Cn1cccc1C(=O)N1CCC2(CC1)CCN(c1ccccc1)CC2`, the Potency was over 20 µM.

On to `O=c1c(-c2ccc(F)cc2)nc2cncnc2n1Cc1ccccc1`, for which the Potency was over 20 µM.

Turning to `c1cn(-c2ccnc(-c3ccc4c(c3)OCO4)n2)cn1`, the Potency was over 20 µM.

For the compound `COc1ccccc1CN1CC2(CCN(S(C)(=O)=O)CC2)C1`, the Potency is over 20 µM.

Turning to `COc1ncc2nc(-c3ccc(Cl)cc3)c(=O)n(CCc3ccccc3)c2n1`, the Potency was over 20 µM.

Regarding `COc1cccc(Cn2c(=O)c(C)nc3cnc(Oc4ccccc4)nc32)c1`, the Potency is over 20 µM.

Turning to `COc1ccc(-n2c(=O)c(-c3ccccc3)nc3cnc(N4CCN(C)CC4)nc32)cc1`, the Potency is over 20 µM.

`O=C(c1csnn1)N1CCC2(CCCN(c3ccccn3)C2)CC1`: the Potency is over 20 µM.

Take `CN(C)Cc1ccccc1-c1cncnc1NCc1ccccc1`: the Potency was over 20 µM.

Turning to `Cc1noc(C)c1-c1cc(NCc2ccccc2)ncn1`, the Potency is over 20 µM.

In the case of `COc1ccc2[nH]cc(CCNc3ccnc(-c4ccc(C(=O)N(C)C)cc4)n3)c2c1`, the Potency is over 20 µM.

For the compound `CN(C)c1ccc(-c2nc(NCCN3CCOCC3)c3ccccc3n2)cc1`, the Potency is over 20 µM.

`COc1ccc(-n2c(=O)c(-c3cc(F)cc(F)c3)nc3cnc(N4CCNCC4)nc32)cc1`: the Potency is over 20 µM.

Regarding `O=S(=O)(c1ccccc1)N1CCC[C@@]2(CCN(c3ccccc3)C2)C1`, the Potency is over 20 µM.

Regarding `COc1ccc2[nH]cc(CCNc3ccnc(-c4ccc(N(C)C)cc4)n3)c2c1`, the Potency was over 20 µM.

In the case of `CN1CCN(c2ncc3nc(-c4ccccc4)c(=O)n(C4CC4)c3n2)CC1`, the Potency is over 20 µM.

Turning to `O=C(c1cnccn1)N1CCC2(CC1)CCN(c1ccncc1)CC2`, the Potency was over 20 µM.

With `CN(C)c1nc(-c2ccccc2C(F)(F)F)nc2ccccc12`, the Potency is over 20 µM.

On to `COc1ncc2nc(-c3cc(F)cc(F)c3)c(=O)n(CCc3ccccc3)c2n1`, for which the Potency was over 20 µM.

Regarding `CCNc1ncc2nc(-c3cc(F)cc(F)c3)c(=O)n(-c3ccc(OC)cc3)c2n1`, the Potency is over 4 µM.

Turning to `c1ccc(C(c2ccccc2)N2CC[C@@]3(CCCNC3)C2)cc1`, the Potency is over 20 µM.

Take `COc1cccc(Nc2ncc3ncc(=O)n(Cc4cccs4)c3n2)c1`: the Potency is over 20 µM.

Consider `O=C(Nc1cccc(F)c1)N1CCCC2(CCN(C(=O)c3cccc(F)c3)CC2)C1`, for which the Potency was over 20 µM.

`COc1cccc(-c2ccc3ncnc(N4CCNCC4)c3c2)c1`: the Potency is over 20 µM.

Regarding `O=c1c(CCc2ccccc2)nc2cnc(Nc3ccccc3)nc2n1C[C@H]1CCCO1`, the Potency is over 20 µM.

Turning to `Cn1c(=O)c(-c2cccc(Cl)c2)nc2cncnc21`, the Potency was over 20 µM.

`CNc1ncnc2ccc(-c3cccc(NS(C)(=O)=O)c3)cc12`: the Potency is over 20 µM.

On to `CC(=O)NCCNc1nc(-c2ccccc2C(F)(F)F)nc2ccccc12`, for which the Potency was over 20 µM.

With `Cc1noc(C)c1-c1nccc(NCc2cccs2)n1`, the Potency is over 20 µM.

As for `COCC(=O)N1CCC2(CC1)CCN(C(=O)Nc1cccc(F)c1)CC2`, the Potency is over 20 µM.

Turning to `CN1CCN(c2nc(-c3cccnc3)nc3ccccc23)CC1`, the Potency is over 20 µM.

For `COc1ccc(CNc2cc(-c3ccccc3Cl)ncn2)c(OC)c1`, the Potency is over 20 µM.

Turning to `CN(Cc1ccco1)c1cc(-c2cccc(NS(C)(=O)=O)c2)ncn1`, the Potency was over 20 µM.

Turning to `CC(C)NC(=O)N1CC[C@@]2(CCCN(S(C)(=O)=O)C2)C1`, the Potency is over 20 µM.

Take `COc1cccc(Nc2ncc3nc(-c4ccccc4)c(=O)n(C[C@H]4CCCO4)c3n2)c1`: the Potency is over 20 µM.

For `N#CCCn1c(=O)c(-c2ccc(Cl)cc2)nc2cnc(N3CCNCC3)nc21`, the Potency was over 20 µM.

Turning to `CN1CCN(c2ncc3nc(-c4cn(C)c5ccccc45)c(=O)n(C[C@H]4CCCO4)c3n2)CC1`, the Potency is over 20 µM.

As to `COc1cccc(Nc2ncc3nc(-c4cccs4)c(=O)n(Cc4cccs4)c3n2)c1`, the Potency was over 20 µM.

Turning to `CS(=O)(=O)Nc1cccc(-c2ccc3ncnc(Nc4ccc(F)cc4)c3c2)c1`, the Potency is over 20 µM.

For `COc1ccc(NC(=O)N2CC[C@@]3(CCCN(C(=O)c4cnccn4)C3)C2)cc1`, the Potency was over 20 µM.

As for `COc1ccc(C(=O)N2CCC3(CC2)CCN(c2ccccc2)CC3)cc1`, the Potency was over 20 µM.

Regarding `N#CCCn1c(=O)c(-c2cccs2)nc2cnc(N3CCOCC3)nc21`, the Potency was 4.26 µM (active).

`O=C(c1ccco1)N1CCC2(CC1)CN(c1cccc(-c3ccccc3)c1)C2`: the Potency was over 20 µM.

For the compound `COc1cccc(-c2ccc3ncnc(NCCc4c[nH]c5ccc(OC)cc45)c3c2)c1`, the Potency is over 20 µM.

As to `COc1cccc(-c2nc(NCCc3c[nH]c4ccc(OC)cc34)c3ccccc3n2)c1`, the Potency is over 20 µM.

With `COCCn1c(=O)c(-c2ccccc2)nc2cncnc21`, the Potency was over 20 µM.

`CN(Cc1ccco1)c1cc(-c2ccoc2)ncn1`: the Potency was over 20 µM.

On to `Cc1cnc(CNc2nc(-c3cccnc3)nc3ccccc23)cn1`, for which the Potency is over 20 µM.

As for `CN(C)C(=O)c1ccc(-c2cncnc2NCCN2CCOCC2)cc1`, the Potency is over 20 µM.

Take `COc1ccccc1CN1CC[C@@]2(CCCN(C(=O)c3ccncc3)C2)C1`: the Potency is over 20 µM.

`Cc1nc2cnc(Nc3ccccc3)nc2n(Cc2cccs2)c1=O`: the Potency was over 20 µM.

As for `COc1ccccc1CNc1ccnc(-c2ccccc2C(F)(F)F)n1`, the Potency is over 20 µM.

As for `N#Cc1cccc(-c2cncnc2-n2ccnc2)c1`, the Potency is over 20 µM.

For the compound `COc1ccc(NC(=O)N2CCCC3(CCN(C(=O)c4cnccn4)CC3)C2)cc1`, the Potency is over 20 µM.

In the case of `COc1ccc(NC(=O)N2CCC3(CC2)CCN(C(=O)c2ccco2)CC3)cc1`, the Potency is over 20 µM.

As to `Cc1cnc(CNc2nc(-c3c(C)noc3C)nc3ccccc23)cn1`, the Potency is over 20 µM.

With `COc1ccccc1-c1nc(NCc2cccnc2)c2ccccc2n1`, the Potency was over 20 µM.

Take `CN(C)c1ccc(-c2cc(NCc3ccccc3)ncn2)cc1`: the Potency was over 20 µM.

Turning to `N#Cc1cccc(-c2nc(N3CCNCC3)c3ccccc3n2)c1`, the Potency is over 20 µM.

Turning to `COc1ncc2nc(CCc3ccccc3)c(=O)n(CCC#N)c2n1`, the Potency was over 20 µM.

Turning to `COc1ccc(C(=O)N2CCC[C@@]3(CCN(c4ncccn4)C3)C2)cc1`, the Potency is over 20 µM.

In the case of `O=C(Nc1cccc(F)c1)N1CC[C@@]2(CCCNC2)C1`, the Potency is over 20 µM.

As for `Cc1ccccc1-c1cc(NCc2cccnc2)ncn1`, the Potency is over 20 µM.

As for `CC(C)CN1CCC2(CC1)CCN(C(=O)c1cccc(F)c1)CC2`, the Potency was over 20 µM.

Turning to `O=S(=O)(c1ccccc1)N1CCC2(CC1)CN(c1ncccn1)C2`, the Potency was over 20 µM.
